Among the data in article PMC11006913 are binding signal values, retold here.

Assay in all cases: PBM; 200 nM protein, PBS
Common to all, as to conditions: dsDNA, one strand shown

Test [1] deals with SHOX (Homo sapiens, UniProt O15266 103-189).
Test [2] concerns the target T1, VENTX (Homo sapiens, UniProt O95231 78-163, R121Q).
T1 sequence: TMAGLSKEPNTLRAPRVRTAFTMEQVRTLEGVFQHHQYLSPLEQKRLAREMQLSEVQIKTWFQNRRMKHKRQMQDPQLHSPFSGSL

Test [3] addresses HOXB9 (Homo sapiens, UniProt P17482 171-250, T197M).
The target of test [4] is T2, VENTX (Homo sapiens, UniProt O95231 78-163).
T2 sequence: T1 sequence with Q44R

Test [5] addresses T3, VENTX (Homo sapiens, UniProt O95231 78-163, Y115F).
T3 sequence: T1 sequence with Y38F, Q44R

Test [6] has as its target HOXB9 (Homo sapiens, UniProt P17482 171-250).
The target in test [7] is SHOX (Homo sapiens, UniProt O15266 103-189, R173C).
SHOX (Homo sapiens, UniProt O15266 103-189, R173C), sequence (O15266 103-189 R173C): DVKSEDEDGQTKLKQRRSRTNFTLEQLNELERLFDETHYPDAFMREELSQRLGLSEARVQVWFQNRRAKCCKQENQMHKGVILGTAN
For test [8], the target named is PROP1 (Homo sapiens, UniProt O75360 56-141).
PROP1 (Homo sapiens, UniProt O75360 56-141), sequence (O75360 56-141): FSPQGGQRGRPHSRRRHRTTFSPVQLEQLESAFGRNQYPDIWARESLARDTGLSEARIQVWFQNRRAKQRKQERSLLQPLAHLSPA
Test [9] has as its target PROP1 (Homo sapiens, UniProt O75360 56-141, R99H).
Test [10] concerns the target HOXB9 (Homo sapiens, UniProt P17482 171-250, R186Q).
The target in test [11] is PROP1 (Homo sapiens, UniProt O75360 56-141, F88S).
PROP1 (Homo sapiens, UniProt O75360 56-141, F88S), sequence (O75360 56-141 F88S): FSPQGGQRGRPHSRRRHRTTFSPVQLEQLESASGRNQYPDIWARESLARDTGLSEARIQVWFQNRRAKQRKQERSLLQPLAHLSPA
Test [12] concerns the target T4, SIX6 (Homo sapiens, UniProt O95475 114-200, L167I).
T4 sequence: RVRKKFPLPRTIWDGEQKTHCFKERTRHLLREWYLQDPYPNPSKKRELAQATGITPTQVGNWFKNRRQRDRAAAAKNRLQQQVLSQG

Test [13] has as its target T5, SIX6 (Homo sapiens, UniProt O95475 114-200, L143V).
T5 sequence: T4 sequence with L30V, I54L

In test [14] the target is T6, SIX6 (Homo sapiens, UniProt O95475 114-200, H141N).
T6 sequence: T4 sequence with H28N, I54L

Test [15] has as its target T7, SIX6 (Homo sapiens, UniProt O95475 114-200, T165P).
T7 sequence: T4 sequence with T52P, I54L

The target of test [16] is T8, SIX6 (Homo sapiens, UniProt O95475 114-200, L167M).
T8 sequence: T4 sequence with I54M

In test [17] the target is T9, SIX6 (Homo sapiens, UniProt O95475 114-200, L143M).
T9 sequence: T4 sequence with L30M, I54L

Test [18] deals with T10, SIX6 (Homo sapiens, UniProt O95475 114-200, L143I).
T10 sequence: T4 sequence with L30I, I54L

The target in test [19] is T11, SIX6 (Homo sapiens, UniProt O95475 114-200, T165G).
T11 sequence: T4 sequence with T52G, I54L

Test [20] deals with T12, SIX6 (Homo sapiens, UniProt O95475 114-200, T139Q).
T12 sequence: T4 sequence with T26Q, I54L

Test [21] addresses T13, SIX6 (Homo sapiens, UniProt O95475 114-200, T165A).
T13 sequence: T4 sequence with T52A, I54L

The target of test [22] is T14, SIX6 (Homo sapiens, UniProt O95475 114-200, L167V).
T14 sequence: T4 sequence with I54V

For test [23], the target named is T15, SIX6 (Homo sapiens, UniProt O95475 114-200).
T15 sequence: T4 sequence with I54L

Test [24] deals with T16, SIX6 (Homo sapiens, UniProt O95475 114-200, T165I).
T16 sequence: T4 sequence with T52I, I54L

Test [25] concerns the target CRX (Homo sapiens, UniProt O43186 26-111).
The target of test [26] is CRX (Homo sapiens, UniProt O43186 26-111, E42D).
CRX (Homo sapiens, UniProt O43186 26-111, E42D), sequence (O43186 26-111 E42D): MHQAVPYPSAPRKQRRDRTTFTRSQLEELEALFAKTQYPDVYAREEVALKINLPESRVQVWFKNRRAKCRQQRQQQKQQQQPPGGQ
Test [27] has as its target CRX (Homo sapiens, UniProt O43186 26-111, R41L).
The target of test [28] is ALX4 (Homo sapiens, UniProt Q9H161 200-286).
ALX4 (Homo sapiens, UniProt Q9H161 200-286), sequence (Q9H161 200-286): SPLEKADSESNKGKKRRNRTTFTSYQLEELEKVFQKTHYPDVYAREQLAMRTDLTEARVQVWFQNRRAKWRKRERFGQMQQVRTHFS
Test [29] deals with ALX4 (Homo sapiens, UniProt Q9H161 200-286, Q225E).
ALX4 (Homo sapiens, UniProt Q9H161 200-286, Q225E), sequence (Q9H161 200-286 Q225E): as the sequence (Q9H161 200-286) above, with Q26E counted along it

Residue numbers refer to the chain shown, from its start.

SHOX (Homo sapiens, UniProt O15266 103-189), sequence (O15266 103-189): as the sequence (O15266 103-189 R173C) above, with C71R counted along it
HOXB9 (Homo sapiens, UniProt P17482 171-250, R186Q), sequence (P17482 171-250 R186Q): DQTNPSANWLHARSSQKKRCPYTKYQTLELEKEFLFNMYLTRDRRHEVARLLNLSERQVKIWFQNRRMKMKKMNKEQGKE
CRX (Homo sapiens, UniProt O43186 26-111, R41L), sequence (O43186 26-111 R41L): as the sequence (O43186 26-111 E42D) above, with R16L, D17E counted along it
PROP1 (Homo sapiens, UniProt O75360 56-141, R99H), sequence (O75360 56-141 R99H): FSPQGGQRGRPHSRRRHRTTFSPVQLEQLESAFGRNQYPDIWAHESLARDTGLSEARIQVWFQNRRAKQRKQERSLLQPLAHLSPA
CRX (Homo sapiens, UniProt O43186 26-111), sequence (O43186 26-111): as the sequence (O43186 26-111 E42D) above, with D17E counted along it
HOXB9 (Homo sapiens, UniProt P17482 171-250, T197M), sequence (P17482 171-250 T197M): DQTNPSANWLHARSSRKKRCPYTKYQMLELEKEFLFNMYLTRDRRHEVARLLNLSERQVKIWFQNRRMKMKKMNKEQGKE
HOXB9 (Homo sapiens, UniProt P17482 171-250), sequence (P17482 171-250): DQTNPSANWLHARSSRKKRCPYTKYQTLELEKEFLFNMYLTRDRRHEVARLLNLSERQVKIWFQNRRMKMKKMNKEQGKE

For CCGCATCC, the binding signal with SHOX [1] is 7.26 upbm affinity estimate (log intensity, higher = more binding, comparable within an allelic series); in the test with VENTX [2], 8.27 upbm affinity estimate (log intensity, higher = more binding, comparable within an allelic series); with HOXB9 [3], 8.5 upbm affinity estimate (log intensity, higher = more binding, comparable within an allelic series); with VENTX [4] it was 8.44 upbm affinity estimate (log intensity, higher = more binding, comparable within an allelic series); with VENTX [5], 8.27 upbm affinity estimate (log intensity, higher = more binding, comparable within an allelic series); with HOXB9 [6], 8.49 upbm affinity estimate (log intensity, higher = more binding, comparable within an allelic series). The binding signal with SHOX [7] was 7.23 upbm affinity estimate (log intensity, higher = more binding, comparable within an allelic series); with PROP1 [8], 6.85 upbm affinity estimate (log intensity, higher = more binding, comparable within an allelic series); with PROP1 [9], 6.89 upbm affinity estimate (log intensity, higher = more binding, comparable within an allelic series); in the test with HOXB9 [10] it was 8.51 upbm affinity estimate (log intensity, higher = more binding, comparable within an allelic series); with PROP1 [11], 6.67 upbm affinity estimate (log intensity, higher = more binding, comparable within an allelic series).
Turning to GGGCCGAA, the binding signal in the test with SHOX [1] is 7.23 upbm affinity estimate (log intensity, higher = more binding, comparable within an allelic series); with SIX6 [12], 8.79 upbm affinity estimate (log intensity, higher = more binding, comparable within an allelic series); in the test with SIX6 [13] it was 8.79 upbm affinity estimate (log intensity, higher = more binding, comparable within an allelic series); in the test with SIX6 [14] it was 8.73 upbm affinity estimate (log intensity, higher = more binding, comparable within an allelic series); with SIX6 [15] it was 8.89 upbm affinity estimate (log intensity, higher = more binding, comparable within an allelic series); with SIX6 [16] it was 8.8 upbm affinity estimate (log intensity, higher = more binding, comparable within an allelic series). Moreover, the binding signal in the test with SIX6 [17] was 8.64 upbm affinity estimate (log intensity, higher = more binding, comparable within an allelic series); in the test with SIX6 [18] it was 8.74 upbm affinity estimate (log intensity, higher = more binding, comparable within an allelic series); with SIX6 [19], 8.79 upbm affinity estimate (log intensity, higher = more binding, comparable within an allelic series); with SIX6 [20], 8.8 upbm affinity estimate (log intensity, higher = more binding, comparable within an allelic series); with SIX6 [21], 8.73 upbm affinity estimate (log intensity, higher = more binding, comparable within an allelic series); with SHOX [7], 7.18 upbm affinity estimate (log intensity, higher = more binding, comparable within an allelic series). In addition, the binding signal with SIX6 [22] was 8.77 upbm affinity estimate (log intensity, higher = more binding, comparable within an allelic series); with SIX6 [23] it was 8.68 upbm affinity estimate (log intensity, higher = more binding, comparable within an allelic series); in the test with SIX6 [24] it was 8.82 upbm affinity estimate (log intensity, higher = more binding, comparable within an allelic series).
In the case of CAGTCGCG, the binding signal is 7 upbm affinity estimate (log intensity, higher = more binding, comparable within an allelic series) with SHOX [1]; 8.23 upbm affinity estimate (log intensity, higher = more binding, comparable within an allelic series) in the test with CRX [25]; 8.35 upbm affinity estimate (log intensity, higher = more binding, comparable within an allelic series) in the test with CRX [26]; 7.2 upbm affinity estimate (log intensity, higher = more binding, comparable within an allelic series) with SHOX [7]; 8.3 upbm affinity estimate (log intensity, higher = more binding, comparable within an allelic series) in the test with CRX [27].
In the case of GCGCCCCC, the binding signal in the test with SHOX [1] was 7.04 upbm affinity estimate (log intensity, higher = more binding, comparable within an allelic series); with VENTX [2] it was 8.12 upbm affinity estimate (log intensity, higher = more binding, comparable within an allelic series); in the test with VENTX [4], 8.12 upbm affinity estimate (log intensity, higher = more binding, comparable within an allelic series); in the test with ALX4 [28] it was 8.12 upbm affinity estimate (log intensity, higher = more binding, comparable within an allelic series); in the test with VENTX [5] it was 8.06 upbm affinity estimate (log intensity, higher = more binding, comparable within an allelic series); with ALX4 [29] it was 8.14 upbm affinity estimate (log intensity, higher = more binding, comparable within an allelic series). Further, the binding signal with SHOX [7] was 7.07 upbm affinity estimate (log intensity, higher = more binding, comparable within an allelic series).
Regarding AAACTAAG, the binding signal in the test with SHOX [1] was 8.12 upbm affinity estimate (log intensity, higher = more binding, comparable within an allelic series).
